Assay [1] can be described thus: inhibitors of TNFa-induced NFkB p65 translocation, primary screen, imaging, HUVEC, MLSMR starter and 10KST1 sets (AID 438;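 active means inhibition above 20% together with a positive visual image hit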;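 further: compound added about 3h40 before a 20 min TNFalpha stimulation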;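 on inhibition: signal is the nuclear over cytoplasmic p65 intensity ratio per well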). Conditions: HUVEC TNFa-induced p65 nuclear translocation; cell count: measured here: nuclei count (cytotoxicity indicator), at 2.08 µM; inhibition: at 2 µM, stronger effect = higher value, 0% TNFa-plus-vehicle, 100% no-TNFa wells.
The nature of assay [2]: reduction of polyQ htt aggregates in cells – imaging, exon1htt(103Q)mCFP cells, high-content imaging, primary screen (AID 483;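 active means visual image review flags a hit and inhibition of aggregation exceeds 20%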;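 further: compound exposure lasted 3 days before fixation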;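 on nuclei count: percent of the per-plate median nuclei count of sample wells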). As to conditions: exon1htt(103Q)mCFP cell line, aggregate imaging, at 2 µM; inhibition of aggregation: stronger effect = higher value; nuclei count: measured here: cell count, toxicity.
The nature of assay [3]: endothelial E-selectin expression blockers – imaging, HUVEC, immunofluorescence, MLSMR starter and 10KST1 sets, primary screen (AID 487;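 active means visually confirmed hit in the image check and inhibition above 20%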;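 on inhibition: signal is fraction of cell area covered by stained E-selectin grains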;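 on nuclei count: 100% = median nuclei count of all wells on the same plate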). As to conditions: HUVEC TNFalpha-induced E-selectin immunofluorescence imaging, at 2 µM; inhibition: stronger effect = higher value; nuclei count: measured here: cell number, toxicity.
Assay [4] can be described thus: Primary imaging screen for DUSP6 inhibitors that restore phospho-Erk in transfected HeLa cells, chemical complementation (AID 609;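 active means compounds giving at least 50% inhibition in the cell-based MKP-3 phosphatase rescue imaging test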;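 on inhibition: phospho-Erk level distribution per well compared with pooled transfected vehicle control wells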). As to conditions: HeLa MKP-3 transfected, phospho-Erk imaging KS statistic, at 10 µM, cells stimulated with TPA for 15 min.
The target of assay [5] is Dual specificity protein phosphatase 6 (Homo sapiens) (UniProt Q16828). The description is as above. As to conditions: HeLa MKP-3 transfected, phospho-Erk imaging KS statistic; at 10 µM; stronger effect = higher value; cells stimulated with TPA for 15 min.
Assay [6] concerns the target Voltage-gated potassium channel subunit beta-2 (Rattus norvegicus) (UniProt P62483). The experiment in a line: inhibitors of rat Kvbeta2 reductase activity – biochemical, NADPH fluorescence, primary screen (AID 622;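 active means fluorescence slope higher than the sample average by over 3 SD, cut at about -0.22 in these data, passing the limit was not always enough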;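 further: slope of raw intensity against log time taken from 70 to 1610 s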). As to conditions: recombinant KvBeta, 4-cyanobenzaldehyde reduction, at 10 µM, stronger effect = higher value.
For assay [7] the target is unchanged. The experiment in a line: enhancers of rat Kvbeta2 NADPH turnover – biochemical, NADPH fluorescence, primary screen (AID 623;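 active means NADPH fluorescence slope more negative than the mean of all samples by about 3 SD, 99.7% confidence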;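 further: fluorescence intensity change per second fitted from 20 to 320 s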). As to conditions: Recombinant KvBeta, NADPH fluorescence decrease slope, 10 min; at 10 µM; stronger effect = lower value.
Assay [8] deals with Alpha-2C adrenergic receptor (Homo sapiens) (UniProt P18825). The experiment in a line: compounds altering alpha2C-coupled GIRK flux – cell-based, HEK293 alpha2C/GIRK1/2, thallium flux, primary screen (AID 624;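 active means fluorescence slope after compound addition differing from the mean of all screened samples at 99.7% confidence, in either direction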;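 further: slope of fluorescence ratio to pre-addition baseline per second over 15 to 24 s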). As to conditions: thallium flux BTC fluorescence, at 10 µM, actives lie on both sides.
Assay [9] is described as follows: inhibitors of larval lipid processing in zebrafish, primary screen, whole organism, PED6 fluorescence, gall bladder and intestine (AID 686;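 active means a full or partial loss of lipid-probe fluorescence in the fish gall bladder, intestine or both, judged by eye; inactive means no fluorescence loss, or compound toxic to the fish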;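 further: larvae 5 to 7 days old with five fish per well; signal comes from phospholipase A2 cleavage of quenched PED6 carried via bile; overnight exposure to compound and PED6 before scoring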). Conditions: Zebrafish larvae PED6 lipid processing, fluorescence scoring; screened at 20 µM (by protocol).
The nature of assay [10]: loss of swimming-algae plug formation – whole organism, Chlamydomonas reinhardtii, WT vs cilia-less mutant, absorbance, 96-well, primary screen (AID 463189).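 Further: 0% = wild type cc124 cells in DMSO and 100% = ciliumless bld1 mutant cells.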 Conditions: Chlamydomonas reinhardtii gravitaxis, OD600 absorbance, 2 days; at 10 µM; stronger effect = higher value.
Assay [11] is described as follows: blockers of RIG-like receptor reporter activation – cell-based, Sendai virus stimulus, luciferase, 10K MLSCN set, TLR/RLR signaling modifier project, primary screen (AID 602276;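 active means inhibition at or above 50% at 10 µM; inactive means inhibition below 50%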;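 further: firefly luciferase from ISG56 promoter only with Renilla not read in this screen; 0% = Sendai virus plus DMSO and 100% = medium plus DMSO without virus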). Conditions: HEK293 RL24 IRF3 luciferase reporter, at 10 µM, stronger effect = higher value. For orientation: Reporter assays use an easily measured gene product as a stand-in for the process of interest.

Assay [12] can be described thus: TLR3 IRF3 reporter activation blockers – cell-based, poly I:C stimulus, luciferase, 10K MLSCN set, primary screen (AID 602277;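 active means inhibition of the reporter signal at or above 50%; inactive means inhibition below 50%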). As to conditions: HEK293-TLR3 RL24 IRF3 luciferase reporter, at 10 µM, stronger effect = higher value.
Where [13] appears, read: measured here: cell density z-score.
The mark [14] stands for this setting: measured here: nuclear c-Myc green intensity z-score.
Where [15] appears, read: measured here: nuclear pErk red intensity z-score, stronger effect = higher value.

Values joined by “and” are separate entries in the source; they are usually repeats but may differ in a detail not shown here. Equal entries are not always repeated. Active and inactive are the calls of the source.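 How the source made its calls, unless noted: active means inhibition at or above 50% relative to wild type and mutant plate controls; inactive means inhibition below 50%.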

In general, inhibition refers to the change of the read-out against control, counted positive when it falls.

Chain of Dual specificity protein phosphatase 6 (Homo sapiens) (Q16828 whole entry, looked up): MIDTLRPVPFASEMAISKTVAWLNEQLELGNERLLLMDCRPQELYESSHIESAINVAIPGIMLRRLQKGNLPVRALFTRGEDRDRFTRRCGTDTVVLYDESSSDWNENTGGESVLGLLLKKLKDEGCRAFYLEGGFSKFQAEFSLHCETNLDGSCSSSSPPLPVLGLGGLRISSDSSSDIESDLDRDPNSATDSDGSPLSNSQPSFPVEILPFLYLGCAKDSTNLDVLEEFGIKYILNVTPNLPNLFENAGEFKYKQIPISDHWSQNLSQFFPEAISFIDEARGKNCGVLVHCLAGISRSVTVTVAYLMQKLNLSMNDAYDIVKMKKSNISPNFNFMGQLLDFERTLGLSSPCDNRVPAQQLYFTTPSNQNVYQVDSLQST
Chain of Alpha-2C adrenergic receptor (Homo sapiens) (P18825 whole entry, looked up): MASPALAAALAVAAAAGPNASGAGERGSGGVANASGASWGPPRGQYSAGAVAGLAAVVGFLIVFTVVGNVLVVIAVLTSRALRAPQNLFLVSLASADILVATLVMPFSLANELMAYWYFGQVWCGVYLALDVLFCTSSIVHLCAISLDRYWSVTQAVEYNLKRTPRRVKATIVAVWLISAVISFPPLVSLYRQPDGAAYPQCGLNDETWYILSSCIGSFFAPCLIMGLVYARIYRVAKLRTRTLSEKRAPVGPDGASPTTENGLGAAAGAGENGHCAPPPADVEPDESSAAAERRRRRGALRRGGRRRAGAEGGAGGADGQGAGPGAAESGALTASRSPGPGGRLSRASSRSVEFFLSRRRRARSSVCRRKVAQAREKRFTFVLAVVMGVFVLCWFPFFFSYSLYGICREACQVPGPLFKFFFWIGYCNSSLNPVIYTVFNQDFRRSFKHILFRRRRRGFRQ
Chain of Voltage-gated potassium channel subunit beta-2 (Rattus norvegicus) (P62483 whole entry, looked up): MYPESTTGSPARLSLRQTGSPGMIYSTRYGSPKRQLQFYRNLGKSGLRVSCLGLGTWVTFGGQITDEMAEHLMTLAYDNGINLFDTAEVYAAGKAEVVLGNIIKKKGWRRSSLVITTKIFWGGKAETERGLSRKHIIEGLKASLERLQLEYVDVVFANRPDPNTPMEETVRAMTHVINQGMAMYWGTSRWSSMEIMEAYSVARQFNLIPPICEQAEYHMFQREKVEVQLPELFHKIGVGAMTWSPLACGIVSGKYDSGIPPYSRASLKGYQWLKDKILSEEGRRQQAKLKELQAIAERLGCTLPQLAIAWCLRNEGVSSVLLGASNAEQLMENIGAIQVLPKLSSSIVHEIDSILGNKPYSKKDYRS

Take `CCC1(c2ccccc2)C(=O)NCNC1=O`: in assay [1], the cell count is 647. Moreover, the inhibition in assay [1] was 3.5% (inactive); in assay [3], -70% (inactive); in [5], 5.79% (inactive); in [10], -4.31% (inactive) and 28.8% (inactive); in assay [11], 17% (inactive); in assay [12] it was 30.6% (inactive). Besides, the inhibition of aggregation in assay [2] is -10.2% (inactive). In addition, the nuclei count turned out to be 103% in assay [2] and 129% in [3]. For the same compound, the z-score in assay [4] (setting [13]) was -0.87; in assay [4] (setting [14]), 2.71; in assay [4] (setting [15]), -0.522. Moreover, the fluorescence slope in assay [6] was -0.469 (inactive). The NADPH fluorescence slope in assay [7] is -8.7e-06 (inactive). In addition, the slope in assay [8] is 0.00482 (inactive). Also, the outcome in [9] was inactive.

As for `N=c1c[n+](N2CCOCC2)[n-]o1`, the cell count in assay [1] is 605. For the same compound, the inhibition in [1] is -7.1% (inactive); in [3], -109% (inactive); in assay [5], -8.38% (inactive); in assay [10], 5.26% (inactive) and -2.73% (inactive); in [11], 19.5% (inactive); in [12] it was 43.7% (inactive). In addition, in assay [2], the inhibition of aggregation was 4.6% (inactive). Besides, the nuclei count in assay [2] turned out to be 86.9%; in assay [3], 139%. Besides, the results for the z-score in assay [4] (setting [13]), in assay [4] (setting [14]) and in [4] (setting [15]) were 0.144, -0.44 and 0.201, respectively. In assay [6], the fluorescence slope is -0.496 (inactive). Also, the NADPH fluorescence slope in [7] was -5.7e-05 (inactive). The slope in assay [8] is 0.00445 (inactive). The call in assay [9] was inactive.

`CC(=O)OCC[N+](C)(C)C`: the cell count in assay [1] came to 554. In addition, the inhibition was -8.9% (inactive) in assay [1]; -102% (inactive) in [3]; -0.493% (inactive) in assay [5]; -4.51% (inactive) in assay [10]; 11.3% (inactive) in assay [11]; 31.5% (inactive) in assay [12]. In addition, in assay [2], the inhibition of aggregation is 10.6% (inactive). Further, the nuclei count worked out at 93.8% in assay [2] and 102% in [3]. For the same compound, the z-score in assay [4] (setting [13]) is -0.918; in assay [4] (setting [14]), -0.674; in assay [4] (setting [15]), -0.99. In addition, the fluorescence slope in assay [6] was -0.431 (inactive). Moreover, the NADPH fluorescence slope in assay [7] was 1.1e-05 (inactive). Also, the slope in assay [8] is 0.0173 (active). For the same compound, the compound was classed as inactive in assay [9].

In the case of `NS(=O)(=O)c1ccc(C(=O)O)cc1`, the cell count in [1] is 662. Also, the inhibition in assay [1] is -3.9% (inactive); in assay [3], -60.6% (inactive); in assay [5], 31.1% (inactive); in [10], 24.6% (inactive); in [11], -11.5% (inactive); in assay [12] it was -18% (inactive). Moreover, the inhibition of aggregation in assay [2] was 7.9% (inactive). Moreover, the nuclei count is 106% in assay [2] and 124% in [3]. Also, the z-score in assay [4] (setting [13]) was 1.84; in [4] (setting [14]) it was -0.0127; in [4] (setting [15]), -1.63. Further, in [6], the fluorescence slope was -0.499 (inactive). For the same compound, the NADPH fluorescence slope in [7] was 3.5e-06 (inactive). For the same compound, in assay [8], the slope was 0.00388 (inactive). Moreover, the compound was classed as inactive in [9].

Regarding `O=[N+]([O-])c1cccc2cn[nH]c12`, the cell count in assay [1] was 615. The inhibition in assay [1] was 1.2% (inactive); in assay [3], -87% (inactive); in assay [5], 3.45% (inactive); in assay [10] it was 4.7% (inactive) and 1.19% (inactive); in assay [11] it was 15.9% (inactive); in assay [12], 50.4% (active). In addition, in [2], the inhibition of aggregation is 15.8% (inactive). In addition, the values for the nuclei count in assay [2] and in [3] were 81.4% and 116%, respectively. Further, the z-score was 2.27 in assay [4] (setting [13]), -1.27 in assay [4] (setting [14]) and -1.46 in assay [4] (setting [15]). Besides, in assay [6], the fluorescence slope was -0.448 (inactive). Besides, the NADPH fluorescence slope in [7] was -7.3e-05 (inactive). Besides, the slope in assay [8] is 0.00537 (inactive). Moreover, the compound was classed as inactive in assay [9].

Regarding `N#Cc1nc(-c2cccs2)oc1NCCc1ccccc1`, the cell count in assay [1] amounted to 421. The inhibition in assay [1] is -5.5% (inactive); in [3] it was -33.7% (inactive); in [5], -6.48% (inactive); in assay [10] it was 11.6% (inactive); in assay [11] it was -37.1% (inactive); in [12] it was -77.6% (inactive). For the same compound, the inhibition of aggregation in [2] is 2.8% (inactive). Also, the nuclei count in [2] was 101%; in assay [3], 109%. Moreover, the z-score in [4] (setting [13]) is -0.62; in assay [4] (setting [14]), -0.621; in assay [4] (setting [15]) it was -1.02. Moreover, the fluorescence slope in [6] is -0.332 (inactive). Moreover, the NADPH fluorescence slope in [7] is 1.7e-05 (inactive). In addition, the slope in assay [8] was 0.00708 (inactive). In [9], the result was inactive.

Take `CCCC(=O)Nc1ncnc2c1ncn2[C@@H]1O[C@@H]2COP(=O)(O)O[C@H]2[C@H]1OC(=O)CCC`: the cell count in assay [1] amounted to 447. Moreover, the inhibition in assay [1] was 15.4% (inactive); in assay [3], -67.8% (inactive); in assay [5], 21.2% (inactive); in assay [10], 29.3% (inactive); in [11] it was 18.6% (inactive); in [12], 40.7% (inactive). Further, the inhibition of aggregation in assay [2] is 14.3% (inactive). Also, the nuclei count in assay [2] is 96.1%; in assay [3], 127%. Moreover, the z-score in assay [4] (setting [13]) came out at 0.217; in assay [4] (setting [14]), 0.395; in [4] (setting [15]) it was 0.177. For the same compound, in assay [6], the fluorescence slope was -0.511 (inactive). The NADPH fluorescence slope in assay [7] was -7.6e-06 (inactive). In addition, the slope in [8] is 0.00504 (inactive). In addition, in [9], the outcome was inactive.

Turning to `Cc1cc(C)nc(NC(=O)c2ccc(OC(C)C)cc2)n1`, in [1], the cell count turned out to be 520. Moreover, the inhibition is -2.7% (inactive) in assay [1]; -53% (inactive) in [3]; 17% (inactive) in [5]; -2.45% (inactive) in assay [10]; -1.16% (inactive) in assay [11]; -12.9% (inactive) in assay [12]. The inhibition of aggregation in [2] is -1.7% (inactive). The nuclei count in [2] is 110%; in [3], 123%. Besides, the z-score in [4] (setting [13]) was 0.524; in [4] (setting [14]), 1.41; in assay [4] (setting [15]), -0.231. In [6], the fluorescence slope was -0.449 (inactive). Further, in assay [7], the NADPH fluorescence slope is -4.9e-05 (inactive). Also, the slope in assay [8] was 0.00572 (inactive). In [9], the outcome was inactive.

Turning to `CC(C)(Oc1ccc(CCNC(=O)c2ccc(Cl)cc2)cc1)C(=O)O`, in [1], the cell count came out at 649. Moreover, the inhibition in assay [1] was -3% (inactive); in assay [3] it was -101% (inactive); in assay [5], 15.3% (inactive); in assay [10], 39.4% (inactive); in [11] it was 9.06% (inactive); in [12] it was 22.2% (inactive). The inhibition of aggregation in assay [2] was 5.2% (inactive). The values for the nuclei count in [2] and in [3] were 107% and 135%, respectively. Moreover, the z-score is -0.113 in [4] (setting [13]), -1.08 in assay [4] (setting [14]) and -0.613 in assay [4] (setting [15]). Moreover, the fluorescence slope in assay [6] was -0.452 (inactive). Besides, the NADPH fluorescence slope in [7] is -4.1e-05 (inactive). Besides, the slope in [8] was 0.00448 (inactive). Also, the result in [9] was inactive.

Turning to `CCc1cc2c(=O)c(-c3cscn3)coc2cc1O`, the cell count in assay [1] turned out to be 406. In addition, the inhibition in [1] was -6.1% (inactive); in assay [3], -99% (inactive); in assay [5], 1.98% (inactive); in [10], -8.67% (inactive); in assay [11] it was 20.6% (inactive); in [12], 26.3% (inactive). For the same compound, the inhibition of aggregation in [2] was -9.9% (inactive). The figures for the nuclei count in [2] and in assay [3] were 59.7% and 103%, respectively. Further, the z-score is -2.75 in assay [4] (setting [13]), 2.51 in [4] (setting [14]) and -1.53 in [4] (setting [15]). Moreover, in [6], the fluorescence slope is -0.528 (inactive). In addition, in assay [7], the NADPH fluorescence slope was 4e-05 (inactive). Moreover, the slope in assay [8] was 0.00552 (inactive). The result in assay [9] was inactive.
